Molecules are shown by their SMILES. This is part of a sample that, as a whole, favours compounds with a hit. Of some 83,000 tested, about 20% had one in any assay.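 Note: values are percent growth. 100 is the growth of untreated cells, values between 100 and 0 indicate rising inhibition; between -100 and 0 indicates cell death.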 Values without a mark were called inactive. Calls of active or inactive are those of the source. How the source made its calls: active means growth percent below 10; inactive means the rest.

Common to all, as to assay: NCI-60 one-dose screen, 48 h (100 = growth as untreated, 0 = no growth, -100 = all killed)
The test system of assay [1] is HCT-15 colon. Conditions: 10 µM unless noted.
Assay [2] deals with HT29 colon. Conditions: 10 µM unless noted.
For assay [3], the system named is SNB-75 CNS. The conditions noted are these: 10 µM unless noted.
In assay [4] the test system is SNB-19 CNS. Conditions: 10 µM unless noted.
Assay [5] concerns U251 CNS. The conditions noted are these: 10 µM unless noted.
The test system of assay [6] is PC-3 prostate. Conditions: 10 µM unless noted.
Assay [7] deals with UACC-62 melanoma. Conditions: 10 µM unless noted.
In assay [8] the test system is LOX IMVI melanoma. Conditions: 10 µM unless noted.
Assay [9] has as its system SK-MEL-28 melanoma. Conditions: 10 µM unless noted.
The subject of assay [10] is SK-MEL-2 melanoma. The conditions noted are these: 10 µM unless noted.
Assay [11] has as its system SN12C renal. The conditions noted are these: 10 µM unless noted.
Assay [12] relates to UO-31 renal. Conditions: 10 µM unless noted.
In assay [13] the test system is TK-10 renal. The conditions noted are these: 10 µM unless noted.
Assay [14] concerns ACHN renal. The conditions noted are these: 10 µM unless noted.
For assay [15], the system named is CAKI-1 renal. The conditions noted are these: 10 µM unless noted.
In assay [16] the test system is A498 renal. The conditions noted are these: 10 µM unless noted.
The test system of assay [17] is MOLT-4 leukemia. The conditions noted are these: 10 µM unless noted.
Assay [18] deals with EKVX NSCLC. Conditions: 10 µM.
Assay [19] concerns CCRF-CEM leukemia. Conditions: 10 µM.
In assay [20] the test system is SK-MEL-5 melanoma. The conditions noted are these: 10 µM unless noted.

On to `CCCCCCCCCCCCCCCCCC(=O)Nc1ccc(O)cc1`, for which the growth in assay [1] was 110%; in assay [2] it was 96.7%; in assay [3] it was 72%; in assay [4] it was 118%; in [5] it was 93.4%; in assay [6], 66.6%. Further, the growth was 102% in assay [7]; 96.9% in assay [8]; 103% in assay [9]; 83.1% in assay [10]; 75.7% in assay [11]; 52.5% in assay [12]. In addition, the growth is 85.3% in [13]; 104% in [14]; 95.1% in assay [15]; 109% in assay [16]; 26.7% in [17].
Take `O=c1oc2ccc3ccccc3c2cc1-c1ccnc2[nH]c(=S)[nH]c(=O)c12`: the growth is 105% in assay [1]; 95.3% in assay [2]; 98.9% in assay [3]; 95% in assay [4]; 98.5% in [5]; 93% in assay [6]. The growth in assay [7] was 88.2%; in [8] it was 93.1%; in assay [9], 105%; in assay [10], 104%; in [18], 101%; in assay [11], 93.1%. Further, the growth in assay [12] was 66.5%; in assay [13], 143%; in [14], 107%; in assay [16] it was 107%; in assay [19] it was 82.6%; in assay [17], 87.4%.
Regarding `COC(=O)[C@H](Cc1cn(C)cn1)NC(=O)[C@@H](NC(=O)Nc1cc(C(F)(F)F)cc(C(F)(F)F)c1)C(C)(C)C`, the growth in assay [1] is 70.5% [100 µM]; in assay [2], -66.9% [100 µM] (active); in [3], -55.1% [100 µM] (active); in assay [4] it was -91.6% [100 µM] (active); in [5] it was -89.9% [100 µM] (active); in assay [6] it was -92.9% [100 µM] (active). Also, the growth in assay [7] was -88.5% [100 µM] (active); in assay [8], -86.6% [100 µM] (active); in [9], -92.3% [100 µM] (active); in assay [10], -88.7% [100 µM] (active); in assay [11], -91.8% [100 µM] (active); in assay [12], 61.1% [100 µM]. For the same compound, the growth is -82% [100 µM] (active) in assay [13]; 0.692% [100 µM] (active) in [14]; 55% [100 µM] in assay [15]; -77% [100 µM] (active) in assay [16]; -25.7% [100 µM] (active) in assay [17].
As for `Cc1nc2c(nnn2-c2ccccc2)c2nc(-c3ccccc3)oc(=O)c12`, the growth in [1] is 101%; in assay [2], 113%; in [3], 99.1%; in [4], 104%; in [5] it was 110%; in [6] it was 105%. In addition, the growth was 97.2% in [7]; 98.3% in [8]; 104% in assay [9]; 108% in assay [10]; 99.3% in [18]; 103% in assay [11]. Besides, the growth in assay [12] is 86.5%; in assay [13], 104%; in assay [14], 105%; in assay [15], 93.8%; in assay [16], 98.6%; in assay [19], 111%. The growth in assay [17] was 112%.
With `CC(=N\N=C(N)N)/C(=N/N=C(N)N)c1ccccc1`, the growth in assay [1] was 103%; in assay [2], 42.7%; in assay [3], 88.4%; in assay [4], 68%; in [5], 80.7%; in assay [6] it was 75.2%. The growth in assay [7] was 103%; in assay [8], 95.6%; in [9], 110%; in [10] it was 84.6%; in assay [18] it was 68.6%; in assay [11] it was 107%. Besides, the growth in [12] is 82.9%; in [13] it was 91.1%; in assay [14], 106%; in assay [17], 48.9%.
Turning to `O=C(CBr)OCc1ccc([N+](=O)[O-])o1`, the growth was 93.9% in assay [1]; 104% in assay [2]; 91.4% in assay [3]; 104% in assay [4]; 92.1% in assay [5]; 76.2% in assay [6]. Moreover, the growth is 90.4% in [7]; 83% in assay [8]; 99.2% in assay [9]; 97.9% in [10]; 124% in assay [18]; 98.8% in assay [11]. Further, the growth in [13] is 101%; in assay [14] it was 89.6%; in [15] it was 53.8%; in [16], 117%; in assay [19], 74.1%; in assay [17], 95.6%.
On to `O=P(OCCCl)(OCCCl)C(O)c1ccccc1Cl` (centres undefined), for which the growth in [1] is 99.5%; in assay [2] it was 101%; in assay [3] it was 96.7%; in assay [4], 107%; in assay [5], 113%; in assay [6], 103%. Moreover, the growth in assay [7] is 106%; in [8] it was 104%; in [9], 113%; in [10], 112%; in assay [11], 111%; in assay [12], 80.2%. Further, the growth was 102% in [13]; 98.4% in [14]; 76.4% in [15]; 121% in assay [16]; 99.8% in assay [17].
Consider `CC(=O)Nc1nc(C)c(C(=O)N/N=C/N2CCOCC2)s1`, for which the growth in assay [1] is 105%; in [2], 107%; in assay [3] it was 101%; in assay [4], 104%; in [5], 101%; in assay [20], 112%. In addition, the growth in assay [7] is 98.4%; in [8], 106%; in assay [9], 111%; in [10] it was 34.1%; in assay [18] it was 122%; in assay [11], 105%. Further, the growth in assay [12] is 89%; in assay [13], 103%; in [14] it was 104%; in assay [15], 140%; in [16], 110%; in [19], 76.3%. The growth in assay [17] was 188%.
On to `COc1cc2c(c(OC)c1OC)C(=O)CC(c1cccc(C(=O)Nc3cccc(Br)c3)c1)O2` (centres undefined), for which the growth in assay [1] is 72.1%; in assay [2], 82.3%; in assay [3], 75.4%; in assay [4] it was 76.4%; in assay [5] it was 81.8%; in [6] it was 59.1%. Also, the growth in assay [7] was 58.4%; in assay [8], 90%; in [10], 73.8%; in [18], 85.1%; in assay [11], 71.7%; in assay [12], 51.3%. Also, the growth in assay [13] is 109%; in [14], 89.1%; in [15] it was 85.3%; in assay [16] it was 76%; in assay [19], 45%; in assay [17], 48.8%.

The values are drawn from PubChem BioAssay (NCI).
